Measured values as given in PubChem BioAssay (NCI).
This is part of a sample that, as a whole, favours compounds with a hit. Of some 79,000 tested, about 15% had one in any assay. Unmarked numbers belong to inactive results. Calls of active or inactive are those of the source. Rule as the data show it: active = growth inhibition above about 70%; inactive = the rest.

Assay: NCI Yeast Anticancer Drug Screen. Data for the rad18 strain (AID 177)
Settings: S. cerevisiae rad18 mutant growth inhibition, stronger effect = higher value
Method: Growth inhibition of yeast strains with defined genetic alterations is measured as a screen for potential anti-cancer activity. Selected strains with alterations in DNA damage repair or cell cycle control were exposed to compounds and growth inhibition was measured relative to vehicle treated controls. The strain used in this assay is rad18

| SMILES | growth inhibition (at 1.2 µM) | growth inhibition (at 3.7 µM) | growth inhibition (at 11.0 µM) | growth inhibition (at 33.0 µM) | growth inhibition (at 100.0 µM) |
| --- | --- | --- | --- | --- | --- |
| O=Nc1ccc(Nc2ccccc2)cc1 | -33% | -24% | 9% | 77% (active) | 96% (active) |
| Oc1ccccc1N=Cc1ccc(Cl)cc1 | 17% | 30% | 43% | 64% | 87% (active) |
| CN=C(N)N/N=C(\C)c1ccc2oc3ccc(/C(C)=N/NC(N)=NC)cc3c2c1 | -13% | -13% | 70% (active) | 98% (active) | 98% (active) |
| O=C(O)c1ccccc1.[Ag] | 74% (active) | 101% (active) | 99% (active) | 99% (active) | 99% (active) |
| Cc1cc(C)c(N2C(=O)CC(Sc3ccccc3N)C2=O)c(C)c1 (stereo not given) | -54% | -45% | -38% | -47% | -44% |
| O/N=C/C1c2ccccc2-c2ccccc21 | 2% | 11% | 44% | 74% (active) | 97% (active) |
| c1ccc2c(c1)ccc1c3ccncc3ccc21 | -2% | 18% | 96% (active) | 99% (active) | 94% (active) |
| Cc1ccc2c(ccc(/C=C/c3ccc(O)c4ncccc34)[n+]2C)c1 | 17% | 31% | 80% (active) | 91% (active) | 63% |
